Screens from PubChem.
SARS PLP yeast: blocks SARS-CoV papain-like protease in a yeast assay | AID 485353 | S. cerevisiae expressing SARS-CoV PLpro, growth rescue | Potency, µM (top dose mostly 32.9 µM), without a hit: at the highest dose activity, positive = growth rescue, hits mostly activators | 330,000 compounds, 0.19% hits; calls by dose curve; also: potency is read from the fitted curve at half-maximal effect; 0% is about no effect; nearly all actives have a fitted effect of over 55% in size
Pf growth 96h: P. falciparum growth inhibition at 96 hour, primary screen for plastid delayed-death inhibitors; P. falciparum luciferase reporter growth, 96 h; Potency, µM (series often up to 28.7 µM), for the others: at the highest dose activity change, negative = inhibition, usual class: inhibitors; 320,000 compounds, 6.9% hits; AID 504834; also: potency is read from the fitted curve at half-maximal effect; % is scaled to controls: 0 for no effect and ±100 for the full control effect
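Parasite growth measured via integrated firefly luciferase reporter in P. falciparum. Infected erythrocytes at 2% hematocrit, 0.05% parasitemia final were treated 96 hours at 37 C under 5% CO2, and luminescence was read.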
Shiga toxin inh: Shiga toxin inhibition; Vero cells, Shiga toxin protein synthesis inhibition reporter; inhibition, % at 38.7 µM; 290,000 compounds, 9.2% hits; in the data active = inhibition mostly above about 28%, no sharp cut-off; inactive = mostly below about 43%; also: 0% is about no effect
Pf growth 48h: inhibits P. falciparum growth in the first generation, 48 h | P. falciparum luciferase growth in erythrocytes, 48 h | Potency, µM (top dose mostly 28.7 µM), inactives show at the highest dose activity change, negative = inhibition, usual class: inhibitors | 310,000 compounds, 5.9% hits | AID 504832; also: potency is read from the fitted curve at half-maximal effect; % is scaled to controls: 0 for no effect and ±100 for the full control effect
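Compounds are pin-transferred into medium, infected erythrocytes (2% hematocrit, 0.1% parasitemia final) are added, and plates sit one parasite generation at 37 C in 5% CO2. Detection reagent is then added and luminescence measured.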
CHX counter: counter-screen for Shiga toxin inhibitors: cycloheximide protein synthesis inhibition; 300,000 compounds, 12% hits; max response, %; cell reporter, cycloheximide protein synthesis inhibition counterscreen; in the data active = max response mostly above about 13%, no sharp cut-off; inactive = mostly below about 14%; also: read at 38.3 µM for the half of the compounds with a filed dose; 0% is about no effect
AMA1-RON2 inh: inhibitors of Plasmodium falciparum AMA1-RON2 interaction. AlphaScreen AMA1-biotinylated RON2 peptide binding. 360,000 compounds, 0.2% hits. AID 720542. Potency, µM (highest dose often 58.2 µM), for inactives: at the top dose activity change, negative = inhibition, hits mostly inhibitors;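 also: potency is read from the fitted curve at half-maximal effect; 0% = vehicle wells and -100% = peptide control; nearly all actives have a fitted effect of over 45% in size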
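AMA1 (3D7) with his tag at 25 nM final met compounds first, then biotinylated RON2 peptide at 25 nM; detection used donor plus acceptor beads, 10 µg/mL apiece, read by AlphaScreen after 30 min at room temperature.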
Starred values were filed as active, the others as inactive; ? = inconclusive; . = no result given; [ ] = dose if it differs, or a comment. Hits are enriched below; roughly 19% of the tested compounds scored in any of these assays. Unless noted, calls follow the shape of the dose curve; as a rule, active = well fitted curve in the direction sought with a large enough effect; inconclusive = small, poorly fitted or top-dose-only effect, or another doubt; inactive = no such curve, though single readings can be large; an effect the other way counts as inactive or inconclusive.

SMILES | SARS PLP yeast | Pf growth 96h | Shiga toxin inh | Pf growth 48h | CHX counter | AMA1-RON2 inh
Oc1ccc(C[C@H]2CNC(=S)N2CC2CCCN2C[C@H](Cc2ccccc2)N2C[C@H](Cc3ccc(O)cc3)N(CC3CCCCC3)C2=S)cc1 (stereo not given in full) | . | . | . | . | . | 27%
Cc1cccc(C(=O)NCCNC(=O)c2ccccn2)c1 | 1% | -16% | -5 | 1% | 0 | 2%
CC1CCC(NC(=O)c2cc3c(=O)n(C)c4ccccc4c3n2C)CC1 (stereo not given) | -3% | -12% | 17 | . | 18* | -4%
CCCc1cc(C(=O)Nc2ccc(C)cc2)no1 | 1% | 1% | 127* | . | 34* | -2%
CCOC(=O)c1ccc(NC(=O)c2cc(F)c(F)cc2Cl)cc1 | -4% | -13% | 48 | 11% | 18* | 6%
CCCCN(Cc1ccco1)S(=O)(=O)c1ccc(-c2ccc(=O)[nH]n2)s1 | -5% | 15µM* | 3 | -4% | -2 | 0%
COc1cccc(Cn2c(C(C)n3c(-c4cnccn4)nc4ccccc43)nc3ccccc32)c1 (stereo not given) | . | . | . | . | . | -12%
CCN1CCN(C(=O)c2cc3cc(Cl)ccc3[nH]2)CC1 | -2% | ? | 25 | ? | 1 | 1%
O=C(NCC1CCCO1)C(c1cccs1)N(C(=O)c1ccc(-c2ccccc2)[nH]1)C1CCCC1 (stereo not given) | 16% | ? | 36 | 10µM* | 3 | 5%[2.32 µM]
Cc1ccc(OCCSCc2nnc(NC(=O)Nc3cccc(Cl)c3)s2)cc1 | -5% | ? | -12 | 12µM* | -5 | -1%[2.32 µM]
Cc1ccc(-n2c(SCC(=O)NCC3CCCO3)nc3c(c2=O)SCC3)cc1 (stereo not given) | 1% | 0% | -7 | 2% | -1 | 1%
CCC(C(=O)NC(C)(C)C)N(C(=O)Cn1nnc(-c2ccccc2F)n1)c1cccc2c1CCCC2 (stereo not given) | -9% | ? | 3 | ? | 2 | 5%
CCN(C(=O)COC(=O)c1cc(OC)ccc1Br)C1CCS(=O)(=O)C1 (stereo not given) | 1% | . | . | . | . | 0%
CCc1c(C)nc2c(-c3ccccc3)c[nH]n2c1=O | 5% | 0% | -5 | 4% | -3 | 20%
CC(CN1CCN(C)CC1)OC(=O)c1cccc(F)c1 (stereo not given) | 7% | ? | . | 7% | -2 | -17%
COc1ccc2cnn(CCOc3cc(C)ccc3C(C)C)c(=O)c2c1OC | 15% | 10µM* | 20 | ? | -2 | -6%
O=C(C[n+]1cc(-c2ccc(F)cc2)n2c1CCC2)OCc1ccccc1 | -23% | 10% | -3 | 14% | 3 | -1%
CCOC(=O)c1cc2n(n1)C(C(F)(F)F)CC(C)N2 (stereo not given) | -5% | . | 13 | 46% | 12* | -3%
COc1cccc(-c2nc(CS(=O)(=O)CC(=O)NC3CCCCCC3)c(C)o2)c1 | 5% | 8% | 1 | -10% | 1 | 1%
CCOC(=O)c1cc(C#N)c(SCC(N)=O)[nH]c1=O | 0% | 6% | -3 | 6% | -3 | -7%
CCC(C)NC(=O)c1cc2cc3ccc(OC)cc3nc2s1 (stereo not given) | -4% | 7% | 88* | . | 57* | -1%
COc1ccc(-n2c(SC(C)C(=O)Nc3ncc(Cl)cc3Cl)nc3ccccc32)cc1 (stereo not given) | 1% | ? | -2 | 10µM* | 2 | -7%
CC(=O)NO | . | -9% | . | -6% | . | -9%
CC(C)(C)c1ccc(C(=O)OCC(=O)Nc2cccc(S(=O)(=O)NC3=NCCC3)c2)cc1 | . | . | . | . | . | 8%
COc1ccccc1N(CC(=O)Nc1ccc(Cc2ccncc2)cc1)S(=O)(=O)c1ccccc1 | 1% | ? | -5 | 8.3µM* | -3 | -23%
CCc1nc2c(OCc3ccccc3)cccn2c1N(Cc1ccccc1)C(C)=O | . | . | . | . | . | -18%
CCOc1ccc(S(=O)(=O)N2CCCCC2)cc1NS(=O)(=O)c1cccs1 | 1% | ? | . | ? | . | -5%
CCc1ccc(Nc2ncccc2C#N)cc1 | 5% | 107% | 25 | 91% | 28* | 8%
CCOc1cc(/C=N/NC(=O)CCc2n[nH]c(=O)[nH]c2=O)ccc1O | 0% | 38% | -6 | 8% | 1 | -12%
CCCCCc1cc(=O)oc2c(C(CCN(CC)CC)c3ccc(N(C)C)cc3)c(OC)cc(OC)c12 (stereo not given) | 8% | ? | -1 | ? | -7 | 25µM*
